From PubChem BioAssay (Tox21)
“And” between values parts separate entries of the source, which are not always exact repeats. Equal entries are not always repeated. Records with an inconclusive call do not appear. More than one record can exist for a structure, and the calls need not agree. The source made the active and inactive calls. Unless noted, calls follow the shape of the dose curve; as a rule, active = well fitted curve in the direction sought with a large enough effect in the repeat runs; inconclusive = weak or mixed curves; inactive = no such curve, though single readings can be large; an effect the other way counts as inactive or inconclusive.

Assays:
[1] = qHTS assay to identify small molecule agonists of the estrogen receptor alpha (ER-alpha) signaling pathway in the presence of an antagonist - cell viability counter screen (AID 1259386);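 also: cells exposed to compounds for 22 h at 37 °C before the viability read; nearly all actives have a fitted effect of over 30% in size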; also: potency is read from the fitted curve at half-maximal effect; as to activity change, negative = cytotoxicity: series mostly up to about 92 µM
In short: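 The test measures whether compounds kill ER-alpha reporter cells (VM7Luc4E2) under antagonist co-treatment (ICI-182,780, 10.0nM). Fluorescence from CellTiter-Fluor is read after a 22hr exposure.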

[2] = biological target: Progesterone receptor (Homo sapiens) (UniProt P06401); test: qHTS assay to identify small molecule agonists of the progesterone receptor (PR) signaling pathway (AID 1346784; calls by dose curve; also: nearly all actives have a fitted effect of over 30% in size)
In short: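 PR-UAS-bla HEK 293T cells (beta-lactamase reporter under UAS) in 2% charcoal-stripped FBS, dosed with 23 nL compound after 6 hr, incubated 16hr at 37C. LiveBLAzer B/G FRET substrate added, fluorescence read after 2 hours.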

[3] = qHTS assay to identify small molecule agonists of the progesterone receptor (PR) signaling pathway - cell viability counter screen (AID 1346799; calls by dose curve; also: nearly all actives have a fitted effect of over 45% in size; also: potency is read from the fitted curve at half-maximal effect)
In short: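 Counter screen in the PR-UAS-bla HEK293T wells (2% charcoal-stripped FBS, 16 h compound exposure at 37 C) after the bla read. CellTiter-Glo added, 30 min at room temperature, luminescence read as cell viability.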

[4] = qHTS assay to identify small molecule antagonists of the TGF-beta/Smad signaling pathway - cell viability counter screen (AID 1346824); also: nearly all actives have a fitted effect of over 50% in size; also: potency is read from the fitted curve at half-maximal effect
In short: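 SBE-bla HEK 293T cells were plated overnight at 37 C, then given compounds in DMSO plus TGF-beta1 (added as 0.25 ng/mL solution) for 5 hr. After the bla read, CellTiter-Glo was added to the same wells and luminescence read after 30 min at room temperature.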

[5] = qHTS assay to identify small molecule agonists of the TGF-beta/Smad signaling pathway - cell viability counter screen (AID 1346829); also: nearly all actives have a fitted effect of over 45% in size; also: potency is read from the fitted curve at half-maximal effect; as to activity change, negative = cytotoxicity: top concentration of the series differs between compounds
In short: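 After overnight seating at 37 C and 5% CO2, reporter cells got compounds for 5 hr and FRET substrate for 2 hr; cell viability then came from CellTiter-Glo luminescence.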

[6] = qHTS assay to identify small molecule agonists of the TGF-beta/Smad signaling pathway (AID 1346859; active = well fitted activation curve with a large enough effect in the signal ratio in the repeat runs, not every such curve was filed as active; the % refers to the signal ratio; also: series mostly up to about 77 µM)
In short: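 SBE-bla HEK293T cells plated overnight, then compound exposure for 5 h at 37 C. Beta-lactamase reporter read with LiveBLAzer B/G FRET substrate after 2 h at room temperature, fluorescence at 405 nm excitation, 460/530 nm emission.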

[7] = qHTS assay to identify small molecule antagonists of the progesterone receptor (PR) signaling pathway - cell viability counter screen (AID 1346798); also: nearly all actives have a fitted effect of over 50% in size; also: potency is read from the fitted curve at half-maximal effect; as to activity change, negative = cytotoxicity: series mostly up to about 92 µM
In short: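 PR-UAS-bla HEK293T cells, 3,000/well in 2% charcoal-stripped FBS medium, dosed with compounds plus R5020 agonist and incubated 16 h at 37C. Viability then measured in the same wells by CellTiter-Glo luminescence after 30 min at RT.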

[8] = biological target: Thyrotropin-releasing hormone receptor (Homo sapiens) (UniProt P34981); test: qHTS assay to identify small molecule antagonists of the thyrotropin-releasing hormone receptor (TRHR) signaling pathway (AID 1346877; active = well fitted inhibition curve with a large enough effect in the repeat runs, not every such curve was filed as active; also: series mostly up to about 51 µM)
In short: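 Overnight-plated (18 h, 37 °C) HEK293 cells expressing TRHR were dye-loaded 2 h, treated with compound, then stimulated with TRH at 1 nM final. Fluorescence intensity was captured every second for 3 min.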

[9] = biological target: Thyrotropin-releasing hormone receptor (Homo sapiens) (UniProt P34981); test: qHTS assay to identify small molecule agonists of the thyrotropin-releasing hormone receptor (TRHR) signaling pathway (AID 1346891; calls by dose curve; also: series mostly up to about 58 µM)
In short: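 HEK293 cells expressing TRHR plated 18 h at 37 C/5% CO2, calcium dye-loaded 2 h at 37 C, then compound added (agonist mode); kinetic calcium fluorescence read 3 min at 1 s intervals; 15 concentrations in triplicate.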

[10] = biological target: Progesterone receptor (Homo sapiens) (UniProt P06401); test: qHTS assay to identify small molecule antagonists of the progesterone receptor (PR) signaling pathway (AID 1346795; active = well fitted inhibition curve with a large enough effect in the signal ratio in the repeat runs, not every such curve was filed as active; the % refers to the signal ratio; also: potency is read from the fitted curve at half-maximal effect)
In short: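 PR-UAS-bla HEK293T cells with beta-lactamase reporter under UAS control, in 2% charcoal-stripped FBS, treated with compounds plus 1 nM promegestone (R5020, final) for 16 hr at 37C. Read-out: FRET beta-lactamase substrate fluorescence after 2 hr at room temperature.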
% is scaled to controls: 0 for no effect and ±100 for the full control effect.

Thyrotropin-releasing hormone receptor (Homo sapiens), sequence (P34981 whole entry, looked up): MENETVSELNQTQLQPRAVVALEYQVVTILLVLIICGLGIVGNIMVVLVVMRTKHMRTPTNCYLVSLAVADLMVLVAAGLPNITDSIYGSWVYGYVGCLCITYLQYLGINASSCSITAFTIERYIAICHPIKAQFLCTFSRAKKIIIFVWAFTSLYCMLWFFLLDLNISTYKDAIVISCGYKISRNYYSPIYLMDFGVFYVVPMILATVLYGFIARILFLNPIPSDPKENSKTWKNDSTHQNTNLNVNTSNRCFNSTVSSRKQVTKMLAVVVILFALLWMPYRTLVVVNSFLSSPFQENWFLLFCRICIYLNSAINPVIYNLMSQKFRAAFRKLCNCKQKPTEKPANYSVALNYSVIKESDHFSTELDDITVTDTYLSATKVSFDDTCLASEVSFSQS
Progesterone receptor (Homo sapiens), sequence (P06401 whole entry, looked up): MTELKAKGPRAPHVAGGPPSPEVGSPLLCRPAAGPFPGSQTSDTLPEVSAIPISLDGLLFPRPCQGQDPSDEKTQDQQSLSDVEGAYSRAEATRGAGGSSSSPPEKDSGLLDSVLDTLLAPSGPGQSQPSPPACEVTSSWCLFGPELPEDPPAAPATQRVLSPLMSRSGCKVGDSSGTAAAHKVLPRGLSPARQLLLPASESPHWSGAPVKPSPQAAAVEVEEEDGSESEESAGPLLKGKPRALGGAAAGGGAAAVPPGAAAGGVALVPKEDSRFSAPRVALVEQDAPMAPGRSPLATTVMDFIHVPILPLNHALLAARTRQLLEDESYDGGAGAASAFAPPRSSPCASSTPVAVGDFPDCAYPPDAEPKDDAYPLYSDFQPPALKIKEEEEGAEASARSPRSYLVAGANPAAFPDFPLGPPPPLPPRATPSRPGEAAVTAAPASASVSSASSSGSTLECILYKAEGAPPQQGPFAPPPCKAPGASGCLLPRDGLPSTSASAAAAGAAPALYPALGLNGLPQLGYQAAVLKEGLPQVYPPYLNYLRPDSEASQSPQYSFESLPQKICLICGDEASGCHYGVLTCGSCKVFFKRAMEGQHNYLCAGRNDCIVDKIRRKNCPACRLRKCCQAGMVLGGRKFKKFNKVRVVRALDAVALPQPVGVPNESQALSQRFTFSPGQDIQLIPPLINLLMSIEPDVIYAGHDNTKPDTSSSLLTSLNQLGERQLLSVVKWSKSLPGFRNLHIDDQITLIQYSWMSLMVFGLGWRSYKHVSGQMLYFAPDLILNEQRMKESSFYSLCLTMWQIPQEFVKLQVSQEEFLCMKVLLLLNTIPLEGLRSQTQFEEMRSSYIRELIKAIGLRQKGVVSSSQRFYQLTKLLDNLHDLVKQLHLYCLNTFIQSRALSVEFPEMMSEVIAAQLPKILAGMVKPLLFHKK

C=C(C)C(=O)OCC[N+](C)(C)C
inactive: Potency [1] | Potency [2] | Potency [3] | Potency [4] | Potency [5] | Potency [6]

CC(C)(C)c1ccc(C(=O)CCCN2CCC(OC(c3ccccc3)c3ccccc3)CC2)cc1
inactive: Potency [1] | Potency [2]
active: Potency [4] 21.3 µM | Potency [5] 23.9 µM

Nc1cc(C(F)(F)F)ccc1S
inactive: Potency [1] | Potency [2] | Potency [4] | Potency [5] | Potency [6] | Potency [8] | Potency [9]
active: Potency [7] 13.3 µM

O=C(OC[C@H]1O[C@@H](OC(=O)c2cc(O)c(O)c(OC(=O)c3cc(O)c(O)c(O)c3)c2)[C@H](OC(=O)c2cc(O)c(O)c(OC(=O)c3cc(O)c(O)c(O)c3)c2)[C@@H](OC(=O)c2cc(O)c(O)c(OC(=O)c3cc(O)c(O)c(O)c3)c2)[C@@H]1OC(=O)c1cc(O)c(O)c(OC(=O)c2cc(O)c(O)c(O)c2)c1)c1cc(O)c(O)c(OC(=O)c2cc(O)c(O)c(O)c2)c1
inactive: activation [2] 2.55% [at 19 µM] | activity change, negative = cytotoxicity [7] -7.91% [at 18.9 µM] | activity change, negative = cytotoxicity [3] 9.14% [at 19 µM] | viability change, negative = cytotoxic [4] 3.78% [at 15.8 µM] | activity change, negative = cytotoxicity [5] 7.05% [at 15.8 µM] | activation [6] -3.84% [at 15.8 µM] | activity, negative = inhibition [8] 4.26% [at 10.5 µM] | activation [9] 0.113% [at 11.8 µM]
active: Potency [1] 18.5 µM

Cc1cc2c(cc1C(F)(F)F)N(C(=O)Nc1ccc(Oc3cccnc3C)nc1)CC2
inactive: Potency [1] | Potency [2] | Potency [5]

O=c1[nH]cnc2nc[nH]c12
inactive: Potency [1] | Potency [2] | Potency [4] | Potency [5] | Potency [6] | Potency [8] | Potency [9]

C=CC(=O)OCC(CO)(COCC(COC(=O)C=C)(COC(=O)C=C)COC(=O)C=C)COC(=O)C=C
active: Potency [1] 10.7 µM | Potency [10] 6.04 µM | Potency [7] 15.2 µM | Potency [3] 15.2 µM | Potency [4] 48.4 µM | Potency [5] 21.6 µM

Clc1ccccc1C(c1ccccc1)(c1ccccc1)n1ccnc1
34.7 µM (active) and inactive: Potency [5]
inactive: Potency [8] | Potency [9]
54.5 µM (active) and inactive: Potency [1]
active: Potency [10] 9.44 µM | Potency [3] 7.7 µM

CCN(C(=O)N(CC)c1ccccc1)c1ccccc1
inactive: Potency [1] | Potency [4] | Potency [5] | Potency [6] | Potency [8] | Potency [9]
active: Potency [10] 30.6 µM

Oc1ccc2cc(SSc3ccc4cc(O)ccc4c3)ccc2c1
active: Potency [10] 30.7 µM and 48.6 µM
inactive: Potency [1] | Potency [7] | Potency [4] | Potency [5] | Potency [6] | Potency [8] | Potency [9]

O=S1(=O)CC(Cl)(Cl)C(Cl)(Cl)C1
active: Potency [1] 27.3 µM | Potency [10] 6.86 µM | Potency [7] 13.7 µM
inactive: Potency [8] | Potency [9]

CN(C)C(=O)C1(N2CCCCC2)CCN(CC[C@@]2(c3ccc(Cl)c(Cl)c3)CN(C(=O)c3ccccc3)CCO2)CC1
inactive: Potency [6] | Potency [9]
active: Potency [1] 57.1 µM | Potency [10] 50.9 µM | Potency [3] 20.3 µM

Cc1cc(CCN2CCN(c3nsc4ccccc34)CC2)cc2c1NC(=O)CC2(C)C
active: Potency [1] 48.6 µM | Potency [10] 19.3 µM | Potency [3] 27.3 µM | Potency [4] 54.9 µM

Cc1ccc2oc(CN(Cc3ccccc3)C(=O)Nc3c(F)cc(F)cc3F)c(-c3ccc(Cl)cc3)c2c1
inactive: Potency [1] | Potency [2] | Potency [4] | Potency [5] | Potency [8] | Potency [9]

CN1CCN(CCC(=O)N2c3ccccc3Sc3ccc(C(F)(F)F)cc32)CC1
active: Potency [10] 26.6 µM | Potency [7] 18.8 µM | Potency [3] 23.7 µM
inactive: Potency [1] | Potency [4] | Potency [5] | Potency [6] | Potency [8] | Potency [9]

CCCC/C=C/CCCCO
inactive: Potency [1] | Potency [10] | Potency [3] | Potency [4] | Potency [5] | Potency [6] | Potency [8] | Potency [9]

Oc1ccc(Cl)cc1Sc1cc(Cl)ccc1O
inactive: Potency [3] | Potency [4] | Potency [5] | Potency [6]
active: Potency [1] 29.8 µM | Potency [10] 7.68 µM and 9.44 µM

COC(=O)C1=C(C)NC(C)=C(C(=O)OCC(C)C)C1c1ccccc1[N+](=O)[O-] (stereo not drawn)
54.5 µM (active) and inactive: Potency [1]
inactive: Potency [4] | Potency [5] | Potency [6] | Potency [8] | Potency [9]
active: Potency [10] 10.6 µM

Nc1ccc(N)c2ccccc12
inactive: Potency [3] | Potency [8] | Potency [9]
active: Potency [1] 30.6 µM | Potency [10] 54.4 µM

S=c1[nH]c2ccccc2s1
inactive: Potency [1] | Potency [2] | Potency [4] | Potency [5] | Potency [8] | Potency [9]

CCCCCCOC(=O)c1ccc(O)cc1
inactive: Potency [1] | Potency [4] | Potency [5] | Potency [8] | Potency [9]
active: Potency [10] 38.6 µM and 21.7 µM

Nc1ccccc1O
inactive: Potency [2] | Potency [4] | Potency [5] | Potency [6] | Potency [8] | Potency [9]
active: Potency [1] 67.7 µM

C/C(=C(/OCCOc1ccc(Cl)cc1)c1ccc(Cl)cc1Cl)n1ccnc1
active: Potency [10] 8.41 µM | Potency [7] 13.3 µM | Potency [3] 16.8 µM
inactive: Potency [1] | Potency [4] | Potency [5]

O=c1[nH]sc2cc(Cl)ccc12
inactive: Potency [1] | Potency [2] | Potency [4] | Potency [5] | Potency [6] | Potency [8] | Potency [9]

CSc1ccc2c(c1)C(N1CCN(C)CC1)Cc1ccccc1S2 (stereo not drawn)
inactive: Potency [1] | Potency [4] | Potency [5] | Potency [6] | Potency [8] | Potency [9]
active: Potency [10] 26.6 µM | Potency [7] 26.6 µM | Potency [3] 33.5 µM

CS(=O)(=O)CCNCc1ccc(-c2ccc3ncnc(Nc4ccc(OCc5cccc(F)c5)c(Cl)c4)c3c2)o1
active: Potency [10] 7.5 µM | Potency [7] 18.8 µM | Potency [3] 15 µM
inactive: Potency [1] | Potency [4] | Potency [5] | Potency [8] | Potency [9]

CC(=O)N1CCN(c2ccc(OC[C@H]3CO[C@](Cn4ccnc4)(c4ccc(Cl)cc4Cl)O3)cc2)CC1
active: Potency [1] 61.1 µM | Potency [10] 13.7 µM | Potency [7] 30.6 µM | Potency [3] 30.6 µM

CC1=C(/C=C/C(C)=C/C=C/C(C)=C/C=O)C(C)(C)CCC1
inactive: Potency [6] | Potency [8] | Potency [9]
active: Potency [1] 60.8 µM | Potency [10] 54.2 µM | Potency [3] 60.8 µM
